Laboratory results reported in ChEMBL document CHEMBL1961873, “Compounds: GSK PKIS; Assays: Nanosyn kinase panel” (2012).

What was measured:
[1] = target: Sphingosine kinase 1 (Homo sapiens) (UniProt Q9NYA1); settings: at 1 µM;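 further: mean SPHK1 inhibition value reported from the GSK PKIS kinase panel screen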
[2] = target: T1, Sphingosine kinase 2 (Homo sapiens) (UniProt Q9NRA0); settings: at 0.1 µM
T1 sequence (whole entry): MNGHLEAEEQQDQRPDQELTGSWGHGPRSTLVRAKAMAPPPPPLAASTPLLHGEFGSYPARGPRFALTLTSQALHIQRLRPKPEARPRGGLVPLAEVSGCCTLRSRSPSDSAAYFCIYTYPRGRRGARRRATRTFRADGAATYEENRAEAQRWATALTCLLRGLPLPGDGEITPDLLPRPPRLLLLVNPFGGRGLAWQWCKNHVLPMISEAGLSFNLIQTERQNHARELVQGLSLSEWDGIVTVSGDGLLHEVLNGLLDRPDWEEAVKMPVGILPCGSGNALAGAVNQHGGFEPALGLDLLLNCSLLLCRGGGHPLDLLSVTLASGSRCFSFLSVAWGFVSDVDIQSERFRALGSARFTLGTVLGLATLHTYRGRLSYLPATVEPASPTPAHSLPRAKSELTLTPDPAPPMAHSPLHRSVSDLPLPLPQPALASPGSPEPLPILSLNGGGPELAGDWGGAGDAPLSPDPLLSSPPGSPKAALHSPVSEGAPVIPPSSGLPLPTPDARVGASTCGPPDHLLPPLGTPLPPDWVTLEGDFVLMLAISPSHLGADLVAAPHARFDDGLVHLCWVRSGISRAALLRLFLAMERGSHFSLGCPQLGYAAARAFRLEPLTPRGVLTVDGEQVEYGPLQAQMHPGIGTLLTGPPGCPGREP

[3] = target: T1, Sphingosine kinase 2 (Homo sapiens); settings: at 1 µM
[4] = target: Casein kinase II subunit alpha (Homo sapiens) (UniProt P68400); settings: at 0.1 µM
[5] = target: Casein kinase II subunit alpha (Homo sapiens) (UniProt P68400); settings: at 1 µM
[6] = target: T2, Inhibitor of nuclear factor kappa-B kinase subunit alpha (Homo sapiens) (UniProt O15111); settings: at 0.1 µM
T2 sequence (whole entry): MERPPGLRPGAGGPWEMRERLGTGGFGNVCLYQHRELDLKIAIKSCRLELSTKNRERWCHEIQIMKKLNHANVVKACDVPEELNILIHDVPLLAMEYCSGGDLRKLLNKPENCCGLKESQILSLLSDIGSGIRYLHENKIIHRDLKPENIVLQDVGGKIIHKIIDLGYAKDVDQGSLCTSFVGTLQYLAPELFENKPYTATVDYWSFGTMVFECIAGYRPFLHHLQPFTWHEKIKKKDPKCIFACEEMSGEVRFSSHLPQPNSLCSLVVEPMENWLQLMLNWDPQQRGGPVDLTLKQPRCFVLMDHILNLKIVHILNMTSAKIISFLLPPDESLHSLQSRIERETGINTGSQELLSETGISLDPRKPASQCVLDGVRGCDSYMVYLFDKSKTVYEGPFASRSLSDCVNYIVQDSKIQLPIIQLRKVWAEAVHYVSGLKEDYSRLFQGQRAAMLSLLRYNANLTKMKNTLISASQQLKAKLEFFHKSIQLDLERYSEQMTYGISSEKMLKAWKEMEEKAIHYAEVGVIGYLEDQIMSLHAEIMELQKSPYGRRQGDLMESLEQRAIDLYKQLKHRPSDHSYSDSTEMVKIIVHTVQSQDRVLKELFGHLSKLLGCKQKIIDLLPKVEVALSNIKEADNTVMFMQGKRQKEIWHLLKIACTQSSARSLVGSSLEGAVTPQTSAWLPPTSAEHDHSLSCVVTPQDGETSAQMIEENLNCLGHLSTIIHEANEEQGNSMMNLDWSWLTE

[7] = target: T2, Inhibitor of nuclear factor kappa-B kinase subunit alpha (Homo sapiens); settings: at 1 µM
[8] = target: T3, Inhibitor of nuclear factor kappa-B kinase subunit beta (Homo sapiens) (UniProt O14920); settings: at 0.1 µM
T3 sequence (whole entry): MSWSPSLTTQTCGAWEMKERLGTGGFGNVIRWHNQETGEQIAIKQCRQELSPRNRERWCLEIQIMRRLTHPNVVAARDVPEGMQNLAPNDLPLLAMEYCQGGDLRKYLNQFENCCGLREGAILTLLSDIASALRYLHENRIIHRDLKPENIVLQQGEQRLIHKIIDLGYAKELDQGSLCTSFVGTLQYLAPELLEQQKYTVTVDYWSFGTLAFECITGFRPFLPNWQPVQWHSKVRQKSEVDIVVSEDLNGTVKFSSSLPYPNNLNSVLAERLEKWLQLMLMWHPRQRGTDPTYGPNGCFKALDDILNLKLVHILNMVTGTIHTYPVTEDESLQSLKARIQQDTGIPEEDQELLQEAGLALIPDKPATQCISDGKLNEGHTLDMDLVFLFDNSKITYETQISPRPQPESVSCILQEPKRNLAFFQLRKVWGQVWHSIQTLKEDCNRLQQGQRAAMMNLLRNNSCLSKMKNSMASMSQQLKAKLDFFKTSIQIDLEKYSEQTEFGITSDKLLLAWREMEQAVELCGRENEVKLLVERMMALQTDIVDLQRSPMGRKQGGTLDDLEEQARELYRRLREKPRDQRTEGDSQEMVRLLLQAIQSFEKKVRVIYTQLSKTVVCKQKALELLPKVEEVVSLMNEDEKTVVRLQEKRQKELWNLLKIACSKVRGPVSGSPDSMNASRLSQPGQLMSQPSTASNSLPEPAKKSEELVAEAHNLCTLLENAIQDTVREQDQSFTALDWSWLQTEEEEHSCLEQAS

[9] = target: T3, Inhibitor of nuclear factor kappa-B kinase subunit beta (Homo sapiens); settings: at 1 µM
[10] = target: T4, Inhibitor of nuclear factor kappa-B kinase subunit epsilon (Homo sapiens) (UniProt Q14164); settings: at 0.1 µM;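 further: mean inhibition of IKKε reported, from the GSK PKIS dataset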
T4 sequence (whole entry): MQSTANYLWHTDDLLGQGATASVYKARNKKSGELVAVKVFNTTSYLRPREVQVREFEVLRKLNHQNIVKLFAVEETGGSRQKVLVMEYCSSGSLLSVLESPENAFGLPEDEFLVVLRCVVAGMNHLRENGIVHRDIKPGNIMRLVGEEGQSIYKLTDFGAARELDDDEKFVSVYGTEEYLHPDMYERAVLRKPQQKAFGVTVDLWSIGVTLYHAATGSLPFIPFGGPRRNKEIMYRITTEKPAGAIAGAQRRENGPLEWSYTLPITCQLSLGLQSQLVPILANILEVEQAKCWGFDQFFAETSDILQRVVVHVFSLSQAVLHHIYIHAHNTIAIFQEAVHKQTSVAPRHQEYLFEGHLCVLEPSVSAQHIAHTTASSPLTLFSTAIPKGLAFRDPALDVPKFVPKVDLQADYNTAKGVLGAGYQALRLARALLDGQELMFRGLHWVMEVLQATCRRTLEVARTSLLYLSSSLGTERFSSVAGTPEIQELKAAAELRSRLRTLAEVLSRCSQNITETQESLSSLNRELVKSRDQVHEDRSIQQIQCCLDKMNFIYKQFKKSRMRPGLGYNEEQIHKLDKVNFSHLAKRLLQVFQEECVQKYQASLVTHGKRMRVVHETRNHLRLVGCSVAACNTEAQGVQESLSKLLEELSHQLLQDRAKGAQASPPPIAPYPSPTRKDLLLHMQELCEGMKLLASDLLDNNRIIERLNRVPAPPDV

Casein kinase II subunit alpha (Homo sapiens), sequence (P68400 whole entry, looked up): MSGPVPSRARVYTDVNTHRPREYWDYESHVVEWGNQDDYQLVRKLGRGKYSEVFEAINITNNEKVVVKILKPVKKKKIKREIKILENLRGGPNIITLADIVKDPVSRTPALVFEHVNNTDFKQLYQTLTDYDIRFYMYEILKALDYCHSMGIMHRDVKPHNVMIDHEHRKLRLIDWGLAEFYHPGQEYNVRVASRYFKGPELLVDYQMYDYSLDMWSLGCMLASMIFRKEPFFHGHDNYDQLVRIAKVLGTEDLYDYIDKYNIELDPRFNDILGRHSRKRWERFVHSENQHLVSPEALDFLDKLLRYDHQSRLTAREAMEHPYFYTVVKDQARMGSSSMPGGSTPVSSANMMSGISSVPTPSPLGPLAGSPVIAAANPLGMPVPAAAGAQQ
Sphingosine kinase 1 (Homo sapiens), sequence (Q9NYA1 whole entry): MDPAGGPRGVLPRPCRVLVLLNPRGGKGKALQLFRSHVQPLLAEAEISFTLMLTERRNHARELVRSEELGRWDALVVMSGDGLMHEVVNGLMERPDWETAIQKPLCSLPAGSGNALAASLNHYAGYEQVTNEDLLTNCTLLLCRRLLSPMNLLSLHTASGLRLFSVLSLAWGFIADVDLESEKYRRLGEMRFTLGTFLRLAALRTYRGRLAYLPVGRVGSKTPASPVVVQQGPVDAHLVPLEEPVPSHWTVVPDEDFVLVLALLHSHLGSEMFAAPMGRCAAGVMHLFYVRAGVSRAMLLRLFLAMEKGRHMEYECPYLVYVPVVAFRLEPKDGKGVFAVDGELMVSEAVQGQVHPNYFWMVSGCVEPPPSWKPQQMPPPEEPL

Cc1cc(-c2ccccn2)cc(C)c1/C=C/c1cncc(-c2nn[nH]n2)c1
inhibition [1]: 0.83%
inhibition [2]: 0%
inhibition [3]: 0%
inhibition [4]: 7.89%
inhibition [5]: 6.35%
inhibition [6]: 5.76%
inhibition [7]: 7.54%
inhibition [8]: 4.37%
inhibition [9]: 6.71%
inhibition [10]: 7.41%
